Measurements published in PubChem BioAssay (NCATS).
Inconclusive results are not listed. Calls of active or inactive are those of the source. Unless noted, the call rests on the fitted dose curve; in most records, active means well fitted curve in the direction sought with a large enough effect; inconclusive means small, poorly fitted or top-dose-only effect, or another doubt; inactive means no such curve, though single readings can be large; an effect the other way counts as inactive or inconclusive. Where a SMILES comes first, the peptide text is derived from it. [ ]: non-standard residue; d: D form. Ala(indol-2-yl) = N[C@@H](Cc1cc2ccccc2[nH]1)C(=O)O; Aib = CC(C)(N)C(=O)O

How the values were obtained:
[1] = P-glycoprotein substrates identified in KB-8-5-11 adenocarcinoma cell line, qHTS therapeutic library screen (AID 1346987); further: nearly all actives have a fitted effect of over 65% in size; further: potency means the concentration at half of the fitted maximal effect; on activity change, negative = cytotoxicity: on the % scale 0 is the no-effect control and ±100 the full control effect
Method in brief: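 Steps: plate 500 KB-8-5-11 cells/well in DMEM + 10% FCS (colchicine removed); pin compounds in dose-response; incubate 72 h, 37 degree C, 5% CO2; add CellTiter-Glo, 5 min; read luminescence.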

[2] = system: Zika virus NS2B-NS3 protease (unlinked complex); test: Primary screen GU Rhodamine qHTS for Zika virus inhibitors: Unlinked NS2B-NS3 protease assay (AID 1347159); further: nearly all actives have a fitted effect of over 60% in size; further: potency means the concentration at half of the fitted maximal effect; on activity change, negative = inhibition: on the % scale 0 is the no-effect control and ±100 the full control effect
Method in brief: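 Noncovalent NS2B hydrophilic domain–NS3 protease domain complex (25 nM) preincubated 15 min at room temperature with compounds (up to 114 microM) in 10 mM Tris-HCl pH 8.0, 0.01% Tween 20; 1.5 microM Rhodamine110 substrate added, fluorescence change over 15 min fitted to Hill equation.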

[3] = system: Zika virus NS2B-NS3 protease (linked construct); test: Primary screen NINDS Rhodamine qHTS for Zika virus inhibitors (AID 1347160); further: nearly all actives have a fitted effect of over 55% in size; on activity change, negative = inhibition: on the % scale 0 is the no-effect control and ±100 the full control effect
Method in brief: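 Purified linked NS2B-NS3 protease (NS2B hydrophilic domain joined to NS3 protease by flexible linker), 25 nM in 10 mM Tris-HCl pH 8.0, 0.01% Tween 20. Compounds titrated, 15 min preincubation at room temperature; 1.5 microM Rhodamine110 substrate, FITC fluorescence change over 15 min.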

[4] = molecular target: Calcium and integrin-binding protein 1 (Homo sapiens) (UniProt Q99828); test: Primary qHTS for Identification of Calcium Integrin Binding Protein 1 (CIB1) Competitor (AID 1508620);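 further: GST tagged CIB1 binding a fluorescein labelled alphaIIb integrin peptide tracer; top concentration of the series differs between compounds; on the % scale 0 is the no-effect control and ±100 the full control effect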
Sequence of Calcium and integrin-binding protein 1 (Homo sapiens) (Q99828 whole entry, looked up): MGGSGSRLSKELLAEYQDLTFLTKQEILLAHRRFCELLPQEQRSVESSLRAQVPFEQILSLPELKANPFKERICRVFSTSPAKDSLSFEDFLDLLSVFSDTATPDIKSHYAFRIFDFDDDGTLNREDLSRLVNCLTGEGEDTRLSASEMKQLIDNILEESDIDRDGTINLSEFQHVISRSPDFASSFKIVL
Method in brief: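 CIB1-GST (1 uM final) and compound incubated 15 min at room temperature before adding FITC-alphaIIb peptide tracer (100 nM final). Competition for binding read by fluorescence polarization (ex 480, em 540) after another 15 min at room temperature.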

[5] = molecular target: Cytochrome P450 2C9 (Homo sapiens) (UniProt P11712); test: Cytochrome P450 family 2 subfamily C member 9 (CYP2C9) small molecule antagonists: luciferase biochemical (cell-free) qHTS assay (AID 1645842; active means well fitted curve in the direction sought with a large enough effect in the repeat runs; an effect the other way counts as inactive or inconclusive; further: potency means the concentration at half of the fitted maximal effect; nearly all actives have a fitted effect of over 55% in size)
Sequence of Cytochrome P450 2C9 (Homo sapiens) (P11712 whole entry, looked up): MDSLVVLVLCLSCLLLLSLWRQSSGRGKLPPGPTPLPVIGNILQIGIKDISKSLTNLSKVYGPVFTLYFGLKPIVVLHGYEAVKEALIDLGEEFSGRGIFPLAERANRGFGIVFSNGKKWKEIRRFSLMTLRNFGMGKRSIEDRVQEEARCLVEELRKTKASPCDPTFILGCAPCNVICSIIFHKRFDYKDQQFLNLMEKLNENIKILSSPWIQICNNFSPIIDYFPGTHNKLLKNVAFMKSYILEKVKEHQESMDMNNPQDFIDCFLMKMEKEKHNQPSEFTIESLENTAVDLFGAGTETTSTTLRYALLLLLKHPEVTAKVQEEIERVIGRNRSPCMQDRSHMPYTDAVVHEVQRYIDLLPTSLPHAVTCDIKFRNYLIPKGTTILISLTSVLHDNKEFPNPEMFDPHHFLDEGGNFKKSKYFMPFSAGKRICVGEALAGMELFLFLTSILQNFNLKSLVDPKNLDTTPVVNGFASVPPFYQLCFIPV
Method in brief: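 Luminescence, after 20 min with luciferin detection reagent, reflected CYP2C9 turnover during a 1 h NADPH-driven reaction at 37C. Enzyme-substrate mix contained 0.4% bovine serum albumin and was preincubated with compound 10 min at room temperature.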

[6] = Primary redox qHTS assay for identification of artifact compounds. (AID 1845223);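 further: 0% = DMSO and 100% = reference compound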
Method in brief: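 Amplex Red (25 uM) and HRP (250 mU/mL) in HBSS, with compounds for 15 min, then 250 uM DTT for 30 min, room temperature, dark. Fluorescence 525/598 nm read; normalized to DMSO and 10 uM DA3003; Hill fit.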

[7] = system: CAOV3; test: Primary qHTS to identify gynecologic anti-cancer compounds using libraries of approved drugs and bioactive compounds (AID 1345084); details: Gynecologic cancer cell panel viability, ATPlite luminescence, 48 h; series mostly up to 57.5 µM; further: on the % scale 0 is the no-effect control and ±100 the full control effect; nearly all actives have a fitted effect of over 55% in size
Method in brief: (§1)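 Luminescence from the ATPlite ATP-monitoring reagent indicates viable cell number; lower signal means cytotoxicity. Cells received compound 16 h after seeding and were exposed for 48 h across five concentrations.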

[8] = system: JEG-3; test: as above; details: Gynecologic cancer cell panel viability, ATPlite luminescence, 48 h; series mostly up to 57.5 µM
Method in brief: as §1

[9] = P-glycoprotein substrates identified in KB-3-1 adenocarcinoma cell line, qHTS therapeutic library screen (AID 1346986); further: nearly all actives have a fitted effect of over 60% in size
Method in brief: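 Cells seeded 500/well in DMEM/10% FCS; compounds pinned in dose-response; 72 h incubation; CellTiter-Glo added, 5 min, luminescence. KB-8-5-11 run ±tariquidar to test reversal of P-gp resistance.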

[10] = system: HeLa; test: Primary qHTS to identify gynecologic anti-cancer compounds using libraries of approved drugs and bioactive compounds (AID 1345084); details: Gynecologic cancer cell panel viability, ATPlite luminescence, 48 h; series mostly up to 57.5 µM; further: on the % scale 0 is the no-effect control and ±100 the full control effect; nearly all actives have a fitted effect of over 55% in size
Method in brief: as §1

[11] = system: SKOV3; test: as above; details: Gynecologic cancer cell panel viability, ATPlite luminescence, 48 h; series mostly up to 57.5 µM
Method in brief: as §1

[12] = system: CRL-7250; test: qHTS assay to identify novel small-molecules to repurpose for Merkel cell carcinoma treatment (AID 1296009); details: MCC and control cell lines, CellTiter-Glo viability, 72 h; series mostly up to 92 µM; further: nearly all actives have a fitted effect of over 60% in size
Method in brief: (§2)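 72 hr, 37 degree celsius; NPC 8-pt / MIPE 11-pt dose response; compound pinned in DMSO; CellTiter-Glo, 10 min RT, luminescence; normalized to no-cell and DMSO controls.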

[13] = system: HACAT; test: as above; details: MCC and control cell lines, CellTiter-Glo viability, 72 h; at 44.8 µM (top of the series) unless noted
Method in brief: as §2

CCc1nn(C)c(C(=O)NCc2ccc(Oc3ccc(C)cc3)cc2)c1Cl
inactive: Potency [2] | Potency [3] | Potency [4] | Potency [6] | Potency [7] | Potency [8]
active: Potency [1] 25.9 µM | Potency [5] 5.35 µM

CC(C)(NC(=O)[C@@H](N)Cc1ccc(O)cc1)C(=O)N[C@@H](Cc1cc2ccccc2[nH]1)C(=O)N[C@@H](Cc1ccccc1)C(=O)O (H-Y[Aib][Ala(indol-2-yl)]F-OH)
inactive: outcome [9] inactive [at 9.29 µM] | activity change, negative = cytotoxicity [1] 5.29% [at 9.29 µM] | activity change, negative = inhibition [3] -10.9% [at 10.7 µM] | redox activity (% of DA3003) [6] 9.88% [at 11.5 µM] | activity change, negative = cytotoxicity [7] 2.52% [at 11.6 µM] | activity change, negative = cytotoxicity [10] 14.3% [at 11.6 µM] | activity change, negative = cytotoxicity [8] -21.6% [at 11.6 µM] | activity change, negative = cytotoxicity [11] -8.69% [at 11.6 µM]

CN1C[C@@H]2CN(c3ccc(-c4ccccc4)nn3)C[C@@H]2C1
inactive: Potency [1] | Potency [3] | Potency [4] | Potency [6] | Potency [7] | Potency [10] | Potency [8] | Potency [11]

C=C1C[C@]2(O)[C@@]3(C)CCC(=O)C(C)(C)C3=C(O)C(=O)[C@@]2(C)[C@@H]2C(=O)O[C@@](C)(C(=O)OC)C(=O)[C@@]12C
inactive: Potency [1] | Potency [4] | Potency [7] | Potency [10] | Potency [8] | Potency [11]

CC[C@H]1C2CC3[C@@H]4N(C)c5ccccc5[C@]45C[C@@H]([C@H]2[C@H]5O)N3[C@@H]1O
inactive: Potency [1] | Potency [3] | Potency [6] | Potency [7] | Potency [10] | Potency [8] | Potency [11]

CC(=O)O[C@H]1CC[C@@]2(CI)C(=CC[C@@H]3[C@@H]2CC[C@]2(C)C(=O)CC[C@@H]32)C1
inactive: Potency [1] | Potency [3] | Potency [4] | Potency [12] | outcome [13] | Potency [7] | Potency [10] | Potency [8] | Potency [11]

CCC1=CC2CN3CCc4c([nH]c5ccccc45)[C@@](C(=O)OC)(C2)[C@@H]13
inactive: Potency [2] | Potency [3] | Potency [4] | Potency [6] | Potency [7] | Potency [10] | Potency [8]

C[C@H](CCC(=O)O)C[C@H](C)C[C@H](C)C(=O)/C=C(\O)[C@H](C)C[C@H](C)C/C=C/[C@@H](C)[C@@H](O)[C@@H](C)[C@@H](O)C[C@@H]1CC[C@@](C)([C@H]2CC[C@@](C)([C@@H](C)O)O2)O1
inactive: Potency [3] | Potency [4] | Potency [6] | Potency [7] | Potency [10] | Potency [8]

CN1CCN(c2nc3ccccc3nc2Cl)CC1
inactive: Potency [9] | Potency [1] | Potency [2] | Potency [3] | Potency [6] | Potency [7] | Potency [10] | Potency [8]

O=C(OC[C@H]1O[C@@H](Oc2ccc(O)cc2CO)[C@H](O)[C@@H](O)[C@@H]1O)c1ccccc1
inactive: Potency [1] | Potency [4] | Potency [6] | Potency [7] | Potency [10] | Potency [8]

C[C@@H]1[C@H](O)[C@@H](C)/C=C/C=C/CC/C=C/C=C/C=C/C=C/[C@H](O[C@H]2O[C@@H](C)[C@H](O)[C@@H](N)[C@H]2O)C[C@@H]2O[C@](O)(C[C@@H](O)[C@H](O)CC[C@@H](O)C[C@@H](O)C[C@@H](O)CC(=O)O[C@H]1C)C[C@H](O)[C@H]2C(=O)O
inactive: Potency [9] | Potency [1] | Potency [4] | outcome [13] inactive [at 17.4 µM] | Potency [7] | Potency [8]
active: Potency [2] 8.91 µM
